This is a sample that favours compounds with a hit; in the whole collection about 5.3% have one here.
HCV inh: qHTS Assay for Inhibitors of Hepatitis C Virus (HCV); Huh7.5.1 HCVcc-Cre infection, luciferase reporter, 44 h; Potency, µM (series often up to 41.8 µM), actives largely listed as inhibitors; 340,000 compounds, 3.4% hits; AID 651820, 2012; active = well fitted inhibition curve with a large enough effect; inconclusive = small, poorly fitted or top-dose-only effect, or another doubt; inactive = no such curve, though single readings can be large or run the other way
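Whole-lifecycle infectious HCVcc-Cre system; cells 1,000/well, compound then virus (~0.5 moi) added 4 h after plating, 44 h culture. Luciferase read 15 sec following 15 min substrate incubation, room temp.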
LASV entry inh: qHTS for Inhibitors of binding or entry into cells for Lassa Virus. Lassa virus pseudotype entry inhibition, cell reporter. Potency, µM (highest dose often 37.9 µM), actives largely listed as inhibitors. 300,000 compounds, 1.2% hits; calls by dose curve; tested in HEK293 cells; also: nearly all actives have a fitted effect of over 50% in size
Vaccinia mCherry: qHTS for Stage-Specific Inhibitors of Vaccinia Orthopoxvirus: mCherry Reporter Primary qHTS; Vaccinia virus mCherry reporter infection, fluorescence; Potency, µM (titrated, usually from 36.5 µM), most hits filed as inhibitors; 310,000 compounds, 0.63% hits; AID 720579, 2013; calls by dose curve; tested in A549 cells; also: nearly all actives have a fitted effect of over 35% in size
Marburg entry inh: qHTS for inhibitors of binding or entry into cells for Marburg Virus. Marburg virus pseudotyped entry inhibition, cell reporter. Potency, µM (top dose mostly 37.8 µM), usual class: inhibitors. 300,000 compounds, 1.8% hits. AID 540276, 2011; calls by dose curve; tested in HEK293 cells
Vaccinia Venus: qHTS for Stage-Specific Inhibitors of Vaccinia Orthopoxvirus: Venus Reporter Primary qHTS. 330,000 compounds, 0.46% hits. Vaccinia virus Venus reporter expression, fluorescence. Potency, µM (series often up to 36.5 µM), actives largely listed as inhibitors; calls by dose curve; tested in A549 cells; also: nearly all actives have a fitted effect of over 30% in size
FMDV antiviral: High Throughput Screening for Foot and Mouth Disease Virus Antivirals; 410,000 compounds, 1.2% hits; AID 1159524, 2015; FMDV antiviral cell-based qHTS; Potency, µM (series often up to 57.9 µM), most hits filed as inhibitors; calls by dose curve; tested in HEK293T cells; also: read-out not given here; nearly all actives have a fitted effect of over 45% in size
Hits are given with their value; i = inactive; ? = inconclusive; nt = no result shown; ! = repeats disagree; [ ] = another dose, or the depositor's remark.

SMILES | HCV inh | LASV entry inh | Vaccinia mCherry | Marburg entry inh | Vaccinia Venus | FMDV antiviral
COC(=O)/C=C\c1cc(O)ccc1O | nt | nt | nt | nt | nt | i
CCc1ccc(NC(=O)C2(c3ccccc3)CC2(Cl)Cl)cc1 (centres undefined) | ? | 16µM | nt | i | nt | ?
CCCCN(CC)S(=O)(=O)c1ccc(C(=O)Nc2nnc(-c3cccs3)o2)cc1 | ? | ? | i | 8.9µM | ? | i
COc1ccc2c(c1)OC(C)CN(CCNC(=O)c1cc3cc(F)ccc3[nH]1)C2 (centres undefined) | nt | nt | i | nt | i | i
Cc1ccc(NC(CC(=O)c2ccccc2)c2ccc(F)cc2)cc1 (centres undefined) | i | i | nt | i | nt | i
COc1ccc([N+](=O)[O-])cc1NC(=O)Cc1ccc(Cl)cc1 | 8.9µM | i | i | ? | ? | ?
C/C(=N\NC(=S)NCc1ccccc1)c1ccc2ccccc2c1OC(F)F | 13µM | nt | nt | nt | nt | i
CC(=O)SC1CC2=CC(=O)CC[C@@]2(C)C2CC[C@@]3(C)[C@@H](CC[C@@]34CCC(=O)O4)C12 (some centres undefined) | nt | nt | i | nt | i | i
CC(CN(C)C)CN1c2ccccc2CCc2ccccc21 (centres undefined) | i | ? | i | 13µM | ? | ?
c1ccc(-c2cc3c(N4CCCCC4)ncnc3s2)cc1 | ? | i | i | i | i | i
O=C1C=CC2C3C(=O)N(c4ccccc4)C(=O)C3C1N2Cc1ccccc1 (centres undefined) | ? | 25µM | 28µM | ? | ? | 10µM
Cc1ccc(CCNC(=O)CN2CCN(Cc3ccc(Cl)cc3)C2=O)cc1 | nt | i | i | i | i | i
Cc1n[nH]c(=O)c2c(NC(=O)CSc3nc4ccccc4c(=O)n3C(C)C)oc(C)c12 | ? | ? | i | ? | i | i
CCN(CC)S(=O)(=O)c1ccc(Cl)c(NC(=O)c2ccc(C#N)cc2)c1 | ? | ? | i | ? | i | ?
O=c1[nH]c2ccccc2cc1CN(Cc1ccco1)S(=O)(=O)c1ccccc1 | i | i | i | ? | i | ?
CC(=O)N1CCN(c2ccc(NCc3ccc4c(c3)OCO4)cc2)CC1 | i | i | i | ? | i | i
CC(=O)c1sc(NCc2ccccc2)nc1C | i | ? | i | i | i | i
CC(=O)Nc1ccc(CN(C)CC2CCCN(CCc3cccc(C(F)(F)F)c3)C2)cc1 (centres undefined) | 1.4µM | ? | i | 10µM | i | i
S=c1[nH]nc(-c2cc(-c3ccccc3)n[nH]2)n1/N=C/C(Br)=C/c1ccccc1 | ? | ? | 14µM | ? | ? | ?
COC(=O)/C(C#N)=C1\SC=C(C)N1c1ccccc1 | nt | nt | nt | i | nt | nt
O=C(Cn1c2ncccc2c(=O)n1-c1ccccc1)Nc1cccc(C(F)(F)F)c1 | nt | i | i | nt | i | i
CNc1ccccc(C(=O)/C=C/c2ccccc2OC)c1=O | ? | ? | i | 11µM | ? | ?
O=[N+]([O-])c1ccc(-[n+]2ccc3ccccc3c2)c([N+](=O)[O-])c1 | ? | nt | 10µM | nt | ? | 28.2µM
c1ccc(-c2cc3c(N4CCCC4)ncnc3s2)cc1 | 10µM | i | i | i | i | ?
CCN(CCCl)c1cc(CN(C)C)cc(NC(=O)c2ccc(C(=O)Nc3cc(CN(C)C)cc(N(CC)CCCl)c3)cc2)c1 | 1.4µM | ? | 1.3µM | ? | 2.8µM | ?
SMILES | HCV inh | LASV entry inh | Vaccinia mCherry | Marburg entry inh | Vaccinia Venus | FMDV antiviral
C[C@@H](CN(C)C)CN1c2ccccc2CCc2ccccc21 | nt | nt | nt | 13µM | nt | nt
Cc1ccc(Cn2c(=N)c(C(=O)NCC3CCCO3)cc3c(=O)n4cccc(C)c4nc32)cc1 (centres undefined) | 11µM | i | i | ? | i | i
Cc1cccc(-c2cc3nc4c(c(N5CCOCC5)n3n2)CCCC4)c1 | ? | ? | ? | ? | i | i
Cn1c(CCN2CCN(c3ccccn3)CC2)nc2cc(NC(=O)COc3ccc(Cl)cc3)ccc21 | 2.2µM | nt | nt | nt | nt | 11µM
CCNc1ncc2nc(-c3ccccc3)c(=O)n(CCC#N)c2n1 | nt | nt | nt | nt | nt | i
COc1ccnc(CS(=O)c2nc3ccc(OC(F)F)cc3[nH]2)c1OC (centres undefined) | nt | nt | i | nt | i | i
COc1cccc(/C=C/C(=O)Nc2ccc3nc(N4CCN(C)CC4)cc(C)c3c2)c1OC | nt | ? | i | ? | i | i
CCOC(=O)c1c(N)sc2c(OCC)c(Br)ccc12 | 10µM | i | i | ? | i | nt
CCCN(CCC)C(=O)CSc1nc2n[nH]c(C)c2c(=N)n1-c1ccc(OC)cc1 | ? | ? | nt | ? | ? | 22.4µM
COc1ccc(C(=O)CN2C(=O)c3ccccc3S2(=O)=O)cc1Br | i | ? | i | ? | i | i
COc1ccc(O[C@H]2C=C[C@@H](c3ccccc3)O[C@H]2CON=C2[C@H]3CCn4c(=O)n(-c5ccccc5)c(=O)n4[C@@H]3[C@H](O)[C@@H]3O[C@H]23)cc1 | nt | nt | nt | i | nt | nt
c1ccc(-c2cc3c(N4CCOCC4)ncnc3s2)cc1 | 10µM | i | i | i | i | ?
COc1ccc(Nc2nc(N3CCCC3)nc(N3CCCC3)n2)c(OC)c1 | 10µM | i | nt | 2.1µM | nt | i
CC(C)c1ccc(Nc2nc3c(S(=O)(=O)c4ccc(Br)cc4)nnn3c3ccsc23)cc1 | nt | ? | i | nt | i | i
CCOc1ccc2nc(N3CCCC(C(=O)NCCCN4CCCCC4)C3)sc2c1 (centres undefined) | ? | nt | nt | nt | nt | i
O=C(NCC1CCN(Cc2cccc(Cl)c2)CC1)Nc1cc(Cl)ccc1Cl | nt | ? | i | i | i | ?
CCc1ccc(CNc2ncnc3onc(-c4ccc(Cl)cc4)c23)cc1 | nt | i | i | i | i | ?
CC(=O)c1c(C)[nH]c(C(=O)Nc2ccc(C)c(S(=O)(=O)Nc3ccc(C)cc3C)c2)c1C | 25µM | nt | i | nt | i | i
CCN(CC)S(=O)(=O)c1cc(NC(=O)Cc2ccsc2)ccc1C | 13µM | 0.46µM | ? | i | ? | i
CCN1CCN(c2c(/C=C3\SC(=S)N(Cc4ccco4)C3=O)c(C)c(C#N)c(=O)n2C)CC1 | 2.2µM | ? | i | 13µM | i | i
Cc1cc(C)nc(NC(=O)/C=C/c2ccccc2Cl)n1 | i | i | nt | ? | i | i
Cc1ccc2cccc(NC(=O)c3ccc(C#N)cc3F)c2n1 | nt | i | i | i | i | i
CCC(=O)N1CCc2cc(S(=O)(=O)CCC(=O)N3CCN(c4ccc(Cl)cc4)CC3)ccc21 | 10µM | i | i[7.34 µM] | ? | i[7.34 µM] | ?
COc1ccc(C(=O)NC2CC2)cc1OC1CCN(Cc2cc(C)c(C)cc2C)CC1 | ? | i | i | i | i | i
CCOc1ccc(CNC(=O)c2ccc(Sc3ccc(C)cc3)c(N)c2)cc1OC | nt | ? | i | nt | i | ?
Cc1nc2cc(NC(=O)NC(C)(C)C)ccc2n1C | i | nt | nt | nt | nt | i
C=CCn1c2ccccc2c(=O)c2cc(C#Cc3ccccn3)ccc21 | 13µM | nt | i | nt | i | i
